Holding throughout (assay): protein binding microarray; high values mean tight binding
Common to all, as to details: dsDNA, one strand shown

Experiment [1] addresses RELARELA (p65 homodimer) (Homo sapiens, UniProt Q04206 1-307).
Experiment [2] deals with p50p50 homodimer (Homo sapiens, UniProt P19838 7-356).
The target of experiment [3] is T1, p52p52 homodimer (Homo sapiens, UniProt Q00653 4-332).
T1 sequence: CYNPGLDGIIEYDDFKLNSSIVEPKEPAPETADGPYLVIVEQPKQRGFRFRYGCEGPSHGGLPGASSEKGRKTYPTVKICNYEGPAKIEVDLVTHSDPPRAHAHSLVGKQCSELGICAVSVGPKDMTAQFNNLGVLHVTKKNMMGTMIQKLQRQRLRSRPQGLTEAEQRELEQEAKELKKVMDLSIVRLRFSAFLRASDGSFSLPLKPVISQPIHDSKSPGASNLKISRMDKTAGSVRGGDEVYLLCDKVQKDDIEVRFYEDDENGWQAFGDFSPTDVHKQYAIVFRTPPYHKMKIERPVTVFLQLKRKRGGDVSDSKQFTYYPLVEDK

Experiment [4] concerns the target RELA (p65) subunit of heterodimer;p50 subunit (Homo sapiens;Homo sapiens, UniProt Q04206;P19838 1-307;7-356).
In experiment [5] the target is RELA (p65) subunit of heterodimer;p52 subunit (Homo sapiens;Homo sapiens, UniProt Q04206;Q00653 1-307;4-332).
Experiment [6] has as its target RELB subunit;p50 subunit (Homo sapiens;Homo sapiens, UniProt Q01201;P19838 120-401;7-356).
The target of experiment [7] is T2, RELB subunit;p52 subunit (Homo sapiens;Homo sapiens, UniProt Q01201;Q00653 120-401;4-332).
T2 sequence 1: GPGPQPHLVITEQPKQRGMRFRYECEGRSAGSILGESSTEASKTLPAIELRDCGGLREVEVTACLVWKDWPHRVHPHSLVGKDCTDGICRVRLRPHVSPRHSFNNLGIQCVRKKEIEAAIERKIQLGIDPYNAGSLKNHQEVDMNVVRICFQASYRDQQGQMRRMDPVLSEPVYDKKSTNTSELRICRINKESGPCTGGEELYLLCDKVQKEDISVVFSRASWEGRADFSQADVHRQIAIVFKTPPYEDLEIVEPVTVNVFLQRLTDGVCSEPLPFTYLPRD
T2 sequence 2: T1 sequence

Experiment [8] deals with C-Rel subunit;p50 subunit (Homo sapiens;Homo sapiens, UniProt Q04864;P19838 1-285;7-356).
In experiment [9] the target is T3, C-Rel subunit;p52 subunit (Homo sapiens;Homo sapiens, UniProt Q04864;Q00653 1-285;4-332).
T3 sequence 1: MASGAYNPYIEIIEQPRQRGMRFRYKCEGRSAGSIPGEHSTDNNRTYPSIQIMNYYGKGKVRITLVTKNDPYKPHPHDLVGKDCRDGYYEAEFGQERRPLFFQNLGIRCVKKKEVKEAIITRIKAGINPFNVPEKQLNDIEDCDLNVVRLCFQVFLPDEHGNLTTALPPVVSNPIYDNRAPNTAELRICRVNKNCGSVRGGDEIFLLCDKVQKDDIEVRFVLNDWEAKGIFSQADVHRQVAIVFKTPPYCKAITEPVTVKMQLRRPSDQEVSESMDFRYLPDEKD
T3 sequence 2: T1 sequence

Chain of p50p50 homodimer (P19838 7-356): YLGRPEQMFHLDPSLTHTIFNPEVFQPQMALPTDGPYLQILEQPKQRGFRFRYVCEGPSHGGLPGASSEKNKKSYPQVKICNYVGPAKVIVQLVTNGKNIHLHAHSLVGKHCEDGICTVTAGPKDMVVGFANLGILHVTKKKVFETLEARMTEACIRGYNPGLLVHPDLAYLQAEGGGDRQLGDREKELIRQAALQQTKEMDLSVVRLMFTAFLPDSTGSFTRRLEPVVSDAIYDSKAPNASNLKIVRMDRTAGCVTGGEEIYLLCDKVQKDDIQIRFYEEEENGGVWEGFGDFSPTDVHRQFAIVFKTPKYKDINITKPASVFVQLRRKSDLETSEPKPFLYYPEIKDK
Chain of RELARELA (p65 homodimer) (Q04206 1-307): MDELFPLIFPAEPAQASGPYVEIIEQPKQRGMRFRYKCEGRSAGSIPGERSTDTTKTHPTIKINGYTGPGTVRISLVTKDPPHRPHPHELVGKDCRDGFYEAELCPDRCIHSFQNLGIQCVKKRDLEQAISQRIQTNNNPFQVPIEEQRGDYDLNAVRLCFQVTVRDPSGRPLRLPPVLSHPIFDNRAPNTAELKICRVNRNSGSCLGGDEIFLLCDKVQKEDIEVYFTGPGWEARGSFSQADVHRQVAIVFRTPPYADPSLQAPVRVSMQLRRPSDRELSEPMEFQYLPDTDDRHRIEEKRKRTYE
Chain of RELA (p65) subunit of heterodimer;p50 subunit (Q04206 1-307, chain 1 of 2): as the sequence (Q04206 1-307) above
Chain of RELA (p65) subunit of heterodimer;p50 subunit (P19838 7-356, chain 2 of 2): as the sequence (P19838 7-356) above

As for AAAAGCCTCCT, the binding signal in experiment [1] is -1.11 z-score; in experiment [2] it was -1.28 z-score; in experiment [3] it was -0.721 z-score; in experiment [4], -0.959 z-score; in experiment [5] it was -1.07 z-score; in experiment [6] it was -1.23 z-score. Also, the binding signal in experiment [7] is -0.999 z-score; in [8], -1.5 z-score; in experiment [9] it was -1.03 z-score.
In the case of GGAGAACCCCC, the binding signal in experiment [1] stood at 0.892 z-score; in experiment [2], 1.01 z-score; in experiment [3], 1.75 z-score; in experiment [4], 1.88 z-score; in [5] it was 1.77 z-score; in experiment [6], 1.42 z-score. Further, the binding signal in [7] was found to be 1.59 z-score; in experiment [8], 1.21 z-score; in experiment [9], 1.74 z-score.
Take AGAATTGTCCC: the binding signal in [1] worked out at 0.95 z-score; in experiment [2], 0.906 z-score; in experiment [3] it was 0.873 z-score; in experiment [4], 0.803 z-score; in experiment [5], 0.85 z-score; in [6], 0.82 z-score. The binding signal in experiment [7] amounted to 0.675 z-score; in [8], 0.87 z-score; in experiment [9] it was 0.604 z-score.
Turning to CAGAGATTCCT, the binding signal in [1] is 0.143 z-score; in experiment [2] it was -1.43 z-score; in experiment [3] it was -0.492 z-score; in experiment [4], -0.806 z-score; in experiment [5], -0.992 z-score; in [6], -1.16 z-score. Also, the binding signal in [7] was -1 z-score; in experiment [8], -0.64 z-score; in experiment [9], -0.606 z-score.
For GGGTTATCCCC, the binding signal in experiment [1] is 2.08 z-score; in [2], 0.73 z-score; in experiment [3], 3.22 z-score; in experiment [4], 1.96 z-score; in [5], 2.63 z-score; in [6], 1.91 z-score. Besides, the figures for the binding signal in experiment [7], in experiment [8] and in experiment [9] were 2.13 z-score, 1.6 z-score and 2.55 z-score, respectively.
On to GGAAAGTTCCC, for which the binding signal in experiment [1] amounted to 2.6 z-score; in experiment [2], 0.736 z-score; in experiment [3], 0.736 z-score; in [4] it was 1.29 z-score; in experiment [5], 1.02 z-score; in [6] it was 0.762 z-score. Moreover, the binding signal in experiment [7] came out at 0.686 z-score; in experiment [8], 0.966 z-score; in experiment [9], 0.929 z-score.
Consider CAGTTTGCCCC, for which the binding signal stood at 1.6 z-score in experiment [1]; 0.492 z-score in [2]; 0.189 z-score in experiment [3]; 1.17 z-score in [4]; 0.571 z-score in [5]; 0.532 z-score in experiment [6]. Further, the binding signal in experiment [7] is 0.563 z-score; in experiment [8] it was 1.5 z-score; in experiment [9] it was 0.899 z-score.
Take CAAAGAACCCT: the binding signal in experiment [1] was -0.87 z-score; in [2], -0.409 z-score; in [3], -0.354 z-score; in experiment [4] it was -0.631 z-score; in experiment [5], -0.614 z-score; in experiment [6] it was -0.682 z-score. Further, the binding signal in [7] was -0.58 z-score; in experiment [8], -0.78 z-score; in experiment [9], -0.544 z-score.
With GGAATGGTCCT, the binding signal in experiment [1] was 0.313 z-score; in experiment [2], -1.37 z-score; in experiment [3], -0.493 z-score; in experiment [4], -0.849 z-score; in experiment [5] it was -0.627 z-score; in experiment [6], -0.903 z-score. In addition, the binding signal is -0.612 z-score in [7], -0.89 z-score in experiment [8] and -0.524 z-score in experiment [9].
As for AAGGATATCCT, the binding signal in experiment [1] is -0.125 z-score; in experiment [2], -1.04 z-score; in [3], -0.548 z-score; in experiment [4] it was -0.853 z-score; in experiment [5], -0.906 z-score; in [6], -0.945 z-score. The figures for the binding signal in experiment [7], in [8] and in [9] were -0.859 z-score, -1.41 z-score and -0.843 z-score, respectively.
With CAATGCACCCT, the binding signal in experiment [1] was -0.473 z-score; in experiment [2], -0.555 z-score; in experiment [3], -0.333 z-score; in experiment [4] it was -0.616 z-score; in [5], -0.779 z-score; in [6], -0.601 z-score. Moreover, the results for the binding signal in experiment [7], in experiment [8] and in experiment [9] were -0.639 z-score, -1 z-score and -0.653 z-score, respectively.
Regarding CAAAACACCCC, the binding signal in experiment [1] is 0.0833 z-score; in experiment [2] it was 0.707 z-score; in [3], 0.313 z-score; in experiment [4], 0.534 z-score; in experiment [5], 0.701 z-score; in [6], 0.488 z-score. Also, the binding signal was found to be 1.03 z-score in experiment [7], 0.611 z-score in [8] and 0.701 z-score in experiment [9].
Regarding AAATGAGTCCT, the binding signal in experiment [1] was -0.142 z-score; in [2] it was -1.04 z-score; in [3], -0.602 z-score; in [4] it was -0.991 z-score; in experiment [5] it was -0.866 z-score; in experiment [6], -0.889 z-score. The binding signal in experiment [7] was -0.596 z-score; in experiment [8], -1.08 z-score; in [9] it was -0.769 z-score.
As to AAGTGGGCCCT, the binding signal is -0.584 z-score in experiment [1]; -0.904 z-score in experiment [2]; -0.603 z-score in experiment [3]; -0.886 z-score in experiment [4]; -0.714 z-score in experiment [5]; -0.762 z-score in experiment [6]. Further, the binding signal in experiment [7] was -0.527 z-score; in experiment [8] it was -1.25 z-score; in experiment [9], -0.634 z-score.
As for CAGAGCACCCT, the binding signal in [1] is -0.924 z-score; in [2], -0.392 z-score; in [3] it was -0.306 z-score; in experiment [4] it was -0.624 z-score; in experiment [5] it was -0.75 z-score; in experiment [6] it was -0.474 z-score. Also, the binding signal is -0.444 z-score in [7], -1.15 z-score in [8] and -0.736 z-score in experiment [9].

Source of the values: publication PMC3218832.
